# Source: PubChem BioAssay (NCI)
# This is part of a sample that, as a whole, favours compounds with a hit. Of some 83,000 tested, about 20% had one in any assay.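 Cells were grown in 96-well plates and exposed to the test compound at a single concentration for 48 hours; results are reported as percent growth, with values below 10 considered active.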 Values without a mark were called inactive. Active and inactive are the calls of the source.
# Key:
# Test in all cases: NCI-60 one-dose screen, 48 h (100 = growth as untreated, 0 = no growth, -100 = all killed)
# A549/ATCC NSCLC = conditions: 10 µM unless noted
# DU-145 prostate = conditions: 10 µM unless noted
# K-562 leukemia = conditions: 10 µM unless noted
# RXF 393 renal = conditions: 10 µM unless noted
# SF-295 CNS = conditions: 10 µM unless noted
# UACC-257 melanoma = conditions: 10 µM unless noted
# HCT-15 colon = conditions: 10 µM
# HT29 colon = conditions: 10 µM unless noted
# LOX IMVI melanoma = conditions: 10 µM unless noted
# SN12C renal = conditions: 10 µM unless noted
# CAKI-1 renal = conditions: 10 µM unless noted
# A498 renal = conditions: 10 µM unless noted
# MOLT-4 leukemia = conditions: 10 µM
# OVCAR-8 ovarian = conditions: 10 µM unless noted
# OVCAR-4 ovarian = conditions: 10 µM unless noted
# SK-OV-3 ovarian = conditions: 10 µM unless noted
# HS 578T breast = conditions: 10 µM unless noted
# BT-549 breast = conditions: 10 µM
# HCC-2998 colon = conditions: 10 µM unless noted
# HL-60(TB) leukemia = conditions: 10 µM unless noted
SMILES,growth (A549/ATCC NSCLC),growth (DU-145 prostate),growth (K-562 leukemia),growth (RXF 393 renal),growth (SF-295 CNS),growth (UACC-257 melanoma),growth (HCT-15 colon),growth (HT29 colon),growth (LOX IMVI melanoma),growth (SN12C renal),growth (CAKI-1 renal),growth (A498 renal),growth (MOLT-4 leukemia),growth (OVCAR-8 ovarian),growth (OVCAR-4 ovarian),growth (SK-OV-3 ovarian),growth (HS 578T breast),growth (BT-549 breast),growth (HCC-2998 colon),growth (HL-60(TB) leukemia)
CNC(C)Cc1ccccc1 (configuration not stated) (tested in a mixture with another compound),92.3%,108%,88.9%,105%,97.7%,109%,101%,107%,98.7%,104%,102%,92.5%,90.6%,113%,104%,92.8%,106%,109%,101%,–
CC(=O)N1N=C(c2ccccc2)CC1c1sc(N(CCCl)CCCl)nc1Cl (configuration not stated),86.3%,99.5%,80%,97.5%,92.5%,92.2%,94.8%,93.9%,103%,86.6%,80.2%,97.5%,86.7%,95.8%,101%,89.4%,88%,92.8%,96.4%,98%
CC(C)CCC[C@@H](C)[C@H]1CC[C@H]2[C@@H]3CC=C4C[C@@H](OC(=O)Cc5ccc(N(CCCl)CCCl)cc5)CC[C@]4(C)[C@H]3CC[C@]12C,112%,116%,90.4%,–,119%,103%,108%,107%,104%,99.9%,97%,132%,99.8%,99.8%,114%,114%,117%,–,-5.75% (active),86.9%
CC1(C)CC2(CC(C)(C)c3cc(O)c(O)cc32)c2cc(O)c(O)cc21,97.2%,98.8%,–,85.8%,96.1%,109%,89.5%,114%,94.8%,94.2%,92.3%,99.4%,71.6%,97.3%,82%,97.1%,89.2%,111%,102%,104%
CNC(=O)Oc1cccc(N(C)C)c1,93%,110%,102%,103%,99.8%,93.5%,103%,106%,96.9%,94.6%,91.6%,104%,107%,99.5%,106%,99.7%,108%,94.1%,111%,103%
COc1cc(/C=C\c2cc(OC)c(OC)c(OC)c2)cc(N/C=C\C(=O)c2ccc(OC(F)(F)F)cc2)c1OC,19.4%,14.4%,4.67% (active),–,9.29% (active),51.1%,9.36% (active),-36.6% (active),33.4%,36.5%,45.5%,-1.24% (active),34.6%,30%,57.4%,19.9%,29.4%,44.8%,–,11%
Cc1ccc(C(=O)C2CN(C)CCC2(O)c2ccc(C)cc2)cc1 (configuration not stated),104%,117%,123%,128%,111%,104%,103%,113%,98.9%,107%,93.7%,94%,103%,107%,106%,122%,97%,–,98.3%,106%
[N-]=[N+]=NC(C(=O)O)c1ccccc1 (configuration not stated),95.2%,116%,94.3%,140%,102%,98.3%,101%,99.1%,100%,119%,91.8%,101%,87.4%,100%,–,99.5%,113%,114%,96.9%,89.4%
